Measured values from PubChem BioAssay (NCATS).
Unmarked numbers belong to inactive results. The source made the active and inactive calls. Calls follow the shape of the dose curve; as a rule, active = well fitted curve in the direction sought with a large enough effect; inconclusive = small, poorly fitted or top-dose-only effect, or another doubt; inactive = no such curve, though single readings can be large or run the other way.

Target: Hexokinase-4 (Homo sapiens) + Glucokinase regulatory protein (Homo sapiens) (UniProt P35557+Q14397)
Assay: qHTS assay for inhibitors of recombinant human GCK-GKRP interaction: Diaphorase-coupled assay (AID 743205)
Conditions: G6PDH/diaphorase resorufin fluorescence; series mostly up to 57.5 µM; activity change, positive = activation: at the top concentration
Excerpt: Glucokinase (GCK) is a glucose sensor in hepatocytes and pancreatic beta-cells. Hepatic GCK is regulated by glucokinase regulatory protein (GKRP), which is predominantly localized to the liver. GKRP binds to GCK inhibiting its activity in the fasting state while in the presence of glucose the GKRP is displaced. There is an additional layer of regulation by fructose 1-phosphate and fructose 6-phosphate, which inhibit and enhance the GCK-GKRP interaction, respectively. GCK plays a role in glucose homeostasis and there is an interest in the development of strategies to activate GCK to lower blood glucose levels in type 2 diabetes. To date the majority of effort has focused on direct activation of GCK and the assays developed herein look to activate GCK by inhibiting its binding to GKRP. A compound that inhibits the interaction of GCK with GKRP could be important for the treatment of diabetes and can also be used as a tool compound to further elucidate GCK-GKRP biology. To that end, we have developed a sensitive HTS biochemical assay where in GCK activity is coupled to G6PDH and Diaphorase to interrogate the GCK-GKRP interaction. This assay was screened against a small compound library to look for modulators of activity.
2 uL of substrate (columns 1-48) are dispensed into Greiner, black solid-bottom 1536-well assay plates. Compounds (23 nL) are then transferred via Kalypsys pin tool equipped with 1536-pin array (10 nL slotted pins, V&P Scientific, San Diego, CA). The library compounds are in columns 5-48 and columns 1-4 serve as controls with DMSO in columns 1 and 3 and 26 mM 1:1.5 fold serial of gluckokinase activator (GKA-EMD) in column 2 and 26 mM of the glucokinase activator (GKA-EMD) in column 4. Following addition of compound and a 20 minute incubation, 1 uL of enzyme mix (GST-GCK, FLAG-GKRP and diaphorase) is added to columns 1, 2, 4-48 and 1 uL of no enzyme mix (FLAG-GKRP and diaphorase) is added to column 3 and the fluorescent product resorufin generated from resazurin was monitored on a Viewlux (PerkinElmer, Shelton, CT, USA) with excitation at 525 nm and emission at 590 nm in kinetic mode where the plate was read every minute for 30 minutes. The final concentration of reagents in the reaction are 25 mM Hepes pH 7.6, 25 mM KCl, 2 mM MgCl2, 1.4 mM 2-mercaptoethanol, 0.025% BSA, 0.01% Tween-20, 0.15 mM NADP+, 5 mM glucose, 0.4 mM ATP, 4 U/ml G6PDH, 0.1 mM resazurin, 10 nM GST-GCK, 10 nM FLAG-GKRP, diaphorase (0.1 mg/mL). Data are normalized to DMSO-treated control columns with (maximum signal) and without (minimum signal) enzyme.

Chain of Hexokinase-4 (Homo sapiens) + Glucokinase regulatory protein (Homo sapiens) (P35557 whole entry, looked up): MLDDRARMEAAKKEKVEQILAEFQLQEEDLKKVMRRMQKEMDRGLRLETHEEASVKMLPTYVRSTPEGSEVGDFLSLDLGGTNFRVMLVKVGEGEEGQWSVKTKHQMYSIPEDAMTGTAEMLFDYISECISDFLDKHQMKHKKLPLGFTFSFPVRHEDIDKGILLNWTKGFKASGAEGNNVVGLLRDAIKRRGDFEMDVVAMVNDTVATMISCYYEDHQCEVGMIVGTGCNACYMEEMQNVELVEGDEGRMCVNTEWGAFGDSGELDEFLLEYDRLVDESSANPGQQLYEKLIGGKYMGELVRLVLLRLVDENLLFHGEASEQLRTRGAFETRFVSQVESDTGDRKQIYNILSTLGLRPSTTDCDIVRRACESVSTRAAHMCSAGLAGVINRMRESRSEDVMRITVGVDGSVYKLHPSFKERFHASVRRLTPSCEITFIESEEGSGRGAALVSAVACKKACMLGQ
Chain of Hexokinase-4 (Homo sapiens) + Glucokinase regulatory protein (Homo sapiens) (Q14397 whole entry, looked up): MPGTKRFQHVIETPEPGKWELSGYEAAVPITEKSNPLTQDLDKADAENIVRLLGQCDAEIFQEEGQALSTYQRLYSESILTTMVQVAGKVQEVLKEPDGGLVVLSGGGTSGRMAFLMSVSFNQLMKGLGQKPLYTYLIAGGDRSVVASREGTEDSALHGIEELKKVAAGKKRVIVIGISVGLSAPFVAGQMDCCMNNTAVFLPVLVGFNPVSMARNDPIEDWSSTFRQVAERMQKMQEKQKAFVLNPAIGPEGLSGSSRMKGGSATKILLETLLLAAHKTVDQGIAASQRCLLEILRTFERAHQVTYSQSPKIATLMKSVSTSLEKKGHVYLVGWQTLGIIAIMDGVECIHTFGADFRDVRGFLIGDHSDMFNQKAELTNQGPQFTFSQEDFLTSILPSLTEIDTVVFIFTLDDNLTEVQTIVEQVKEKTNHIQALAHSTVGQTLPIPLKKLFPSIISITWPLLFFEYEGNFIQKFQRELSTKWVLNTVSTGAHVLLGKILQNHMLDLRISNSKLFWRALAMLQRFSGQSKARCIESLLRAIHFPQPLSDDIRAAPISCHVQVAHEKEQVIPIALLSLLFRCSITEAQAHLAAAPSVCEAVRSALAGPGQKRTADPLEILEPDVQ

| SMILES | activity change, positive = activation | outcome |
| --- | --- | --- |
| O=c1c(-c2ccc(O)cc2)coc2cc(O)ccc12 | 0.157% |  |
| CC(=O)c1ccc(S(=O)(=O)NC(=O)NC2CCCCC2)cc1 | 1.44% |  |
| Clc1ccc(Cn2c(CN3CCCC3)nc3ccccc32)cc1 | -2.14% |  |
| CCN(CC)C(=O)c1ccc(O)c(OC)c1 | -3.98% |  |
| CCN1CCC[C@H]1CNC(=O)c1cc(S(N)(=O)=O)ccc1OC | -2.65% |  |
| O=C1NCC2(CCN(CCc3ccccc3)CC2)O1 | -8.1% |  |
| COC(=O)[C@@H]1[C@H]2C[C@H]3c4[nH]c5ccccc5c4CCN3C[C@@H]2CC[C@@H]1O | 4.64% |  |
| CC(C)OC(=O)C(C)(C)Oc1ccc(C(=O)c2ccc(Cl)cc2)cc1 | 3.35% |  |
| CCCCCN(C)CCC(O)(P(=O)(O)O)P(=O)(O)O | -1.6% |  |
| COc1cccc(-c2cc(=O)c3ccccc3o2)c1N | -11.4% |  |
| CC1(C)CCC2=C(O1)c1ccccc1C(=O)C2=O | -46.9% |  |
| CCN(CC)CCOC(=O)c1ccc(N)cc1 | 4.36% |  |
| CC1=C(/C=C/C(C)=C/C=C/C(C)=C/C(=O)Nc2ccc(O)cc2)C(C)(C)CCC1 | -11.9% |  |
| O=c1cc(-c2ccc(O)cc2)oc2cc(O)cc(O)c12 | -13.8% |  |
| Clc1ccc(C(c2ccc(Cl)cc2)n2cc[n+](CC(OCc3ccc(Cl)cc3Cl)c3ccc(Cl)cc3Cl)c2)cc1 (stereo not given) | -12.2% |  |
| Cc1cccc(C)c1OCC(C)N (stereo not given) | -3.88% |  |
| O=C1NC(=O)C(c2ccccc2)(c2ccccc2)N1 |  | inactive |
| CC/C(=C(\c1ccccc1)c1ccc(OCCN(C)C)cc1)c1ccccc1 | -0.471% |  |
| CN(C)CCC(c1ccccc1)c1ccccn1 (stereo not given) | -1.29% |  |
| NC(N)=Nc1nc(CSCC/C(N)=N/S(N)(=O)=O)cs1 | -9.23% |  |
| CCN(CC)CCNC(=O)c1ccc(N)cc1 | -0.807% |  |
| CCCCC1C(=O)N(c2ccccc2)N(c2ccccc2)C1=O | -6.22% |  |
| NCCS | -3.41% |  |
| CC(=O)O[C@]1(C(C)=O)CC[C@H]2[C@@H]3C=C(Cl)C4=CC(=O)[C@@H]5C[C@@H]5[C@]4(C)[C@H]3CC[C@@]21C | -5.13% |  |
| CC(=O)N[C@@H](CS)C(=O)O | -3.77% |  |
| C[N+](C)(C)CCCCCC[N+](C)(C)C |  | inactive |
| O=C(NCCN1CCOCC1)c1ccc(Cl)cc1 | -2.3% |  |
| CCCNC(=O)NS(=O)(=O)c1ccc(Cl)cc1 | -4.89% |  |
| CC(=O)CCCCn1c(=O)c2c(ncn2C)n(C)c1=O | -0.939% |  |
| COc1ccccc1N1CCN(CCCNc2cc(=O)n(C)c(=O)n2C)CC1 | -5.87% |  |
